Laboratory results as given in PubChem BioAssay AID2018 (Sanford-Burnham Center for Chemical Genomics, 2009).
Out of some 1,200 compounds screened, about 600 (50%) were called active. The set was probably picked from earlier hits. Some of the results follow. Entries with a potency or affinity are not part of this list. Unmarked numbers belong to inactive results. Rule as the data show it: active = inhibition above about 42%; inactive = the rest.

The molecules below were run against SUMO-conjugating enzyme UBC9 (Homo sapiens) (UniProt P63279) (assay: SUMOylation inhibitor hit validation, confirmation, SUMOylation inhibitor project, biochemical, AlphaScreen (AID 2018)). Conditions: AlphaScreen in vitro SUMOylation assay; at 35 µM; active compounds read high.
SUMO-conjugating enzyme UBC9 (Homo sapiens), sequence (P63279 whole entry, looked up): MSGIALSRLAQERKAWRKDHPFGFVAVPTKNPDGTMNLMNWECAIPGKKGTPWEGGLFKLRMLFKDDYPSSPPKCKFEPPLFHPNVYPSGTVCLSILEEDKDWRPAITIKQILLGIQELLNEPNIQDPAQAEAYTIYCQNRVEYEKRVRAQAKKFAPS
Work on `O=C1CC(CC(=O)N/N=C/c2ccccc2[N+](=O)[O-])=NN1` yielded an inhibition of 26.8%.
For `O=C(NNc1cc(N2CCOCC2)nc(N2CCOCC2)n1)c1ccc(Cl)c(Cl)c1`, the inhibition was 66.9% (active).
For `CN(C)c1cccc2c(S(=O)(=O)Nc3ccccn3)cccc12`, the inhibition was 69.7% (active).
With `CCOc1ccc(NC(=S)Nc2cccc3ccccc23)cc1` the inhibition was 4.4%.
For `O=C(NCc1ccccc1)c1ccc2nc(-c3ccco3)c(-c3ccco3)nc2c1`, the inhibition was 65.7% (active).
`Nc1nc(-c2ccco2)c(-c2ccco2)s1` was tested, and the inhibition was 55.9% (active).
Work on `CCn1c2ccccc2c2c3ncc4cccn4c3ccc21` yielded an inhibition of -74.8%.
`CCN(CC)Cc1c(O)ccc2c(=O)c(Oc3ccccc3OC)coc12` was tested, and the inhibition was 3.9%.
With `NC(=O)C1CCN(C2=C(NS(=O)(=O)c3ccccc3)C(=O)c3ccccc3C2=O)CC1` the inhibition was 35.9%.
`Brc1ccc(C2Nc3cccc4cccc(c34)N2)o1` was tested, and the inhibition was 69.5% (active).
Molecule `COC(=O)c1scc(C)c1NC(=O)C(Cl)c1ccccc1` (stereo not drawn) has an inhibition of -8.2%.
Molecule `O=C(/C=C/c1ccco1)NC(=S)NNC(=O)c1ccco1` has an inhibition of -483%.
`COc1ccc(C=Nc2cccc3ncccc23)cc1` gave an inhibition of 16.5%.
Work on `Cn1cc2ccc(N)cc2n1` yielded an inhibition of -18.5%.
For `Cc1ccc(C(=O)NC(C)c2nc3ccccc3n2CC(=O)Nc2c(C)cc(C)cc2C)cc1` (stereo not drawn), the inhibition was 5.3%.
For `Cc1[nH]n(-c2ccccc2)c(=O)c1/C=N/N(C)c1ccccc1`, the inhibition was 73% (active).
Work on `COc1ccc2nc(/C(C#N)=C\c3ccc(C(=O)O)cc3)[nH]c2c1` yielded an inhibition of 21.7%.
`Cn1c2ccc(Cl)cc2c2nc3ccccc3nc21` was tested, and the inhibition was 4.7%.
Work on `Nc1ccc2nc(-c3ccccc3)sc2c1` yielded an inhibition of -1.4%.
With `CCOc1ccccc1CNc1ccc(O)cc1` the inhibition was 45.3% (active).
With `COc1ccc(NCc2cc3ccccc3[nH]c2=O)cc1` the inhibition was 46.4% (active).
With `CC1CCCCC1NC(=O)c1cc2c(=O)n3ccccc3nc2n1C` (stereo not drawn) the inhibition was -8.7%.
In the case of `O=C(O)c1cc(Cl)c(Cl)cc1C(=O)Nc1cccc2ncccc12`, the inhibition is reported as 9.9%.
With `Cc1ccc(N/N=C2\CC(=O)c3ccccc32)cc1Cl` the inhibition was 78.3% (active).
`O=C1N=c2ccccc2=C1c1sc(Nc2ccc(O)cc2)nc1O` was tested, and the inhibition was 93.5% (active).
`COc1ccc(CC2=C(O)c3ccccc3C(=O)C2=O)cc1` showed an inhibition of 19.6%.
In the case of `c1ccc2c3c(cc(N4CCOCC4)c2c1)OC1(N2CCOCC2)CCCCC1O3` (stereo not drawn), the inhibition is reported as 92% (active).
In the case of `O=[N+]([O-])c1cc(Cl)cc(/C=N/NC(=S)Nc2ccc(S(=O)(=O)N3CCOCC3)cc2)c1O`, the inhibition is reported as 102% (active).
In the case of `Oc1ccc(Br)cc1CNc1cccc2cccnc12`, the inhibition is reported as 61.8% (active).
In the case of `O=C(N/N=C/c1ccccc1)c1ccc(CN2C(=O)c3cccc4cccc2c34)cc1`, the inhibition is reported as 51.5% (active).
For `COc1ccc(CNC(=O)c2c(N)n(CCCN3CCOCC3)c3nc4ccccc4nc23)cc1`, the inhibition was 3.3%.
In the case of `COC(=O)c1ccccc1-c1ccc(C(c2c(C)[nH][nH]c2=O)c2c(C)[nH][nH]c2=O)o1`, the inhibition is reported as 88.2% (active).
`Cc1nn(CC(=O)Nc2ccc(C(=O)N(C)C)cc2)c(=O)c2ccccc12` gave an inhibition of -3.7%.
In the case of `Cc1cc2n(n1)SC(Nc1cccc3ccccc13)N2` (stereo not drawn), the inhibition is reported as 14%.
`COc1cc(=O)n(C)c2c(OCC3OC(C)(C)OC3(C)C)cccc12` (stereo not drawn) gave an inhibition of 11.2%.
For `N#Cc1c(-c2ccco2)cc(-c2cccnc2)nc1N`, the inhibition was 26.7%.
`N#Cc1ccsc1NC(=O)CN1CCN(c2ccc(O)cc2)CC1` gave an inhibition of 5.7%.
Work on `COc1ccccc1/C=N/NC(=O)c1ccc(CN2C(=O)c3cccc4cccc2c34)cc1` yielded an inhibition of -17.1%.
For `O=C1S/C(=C\C=C\c2ccco2)C(=O)N1c1ccc(O)cc1`, the inhibition was 40.4%.
In the case of `Fc1cccc(-n2c(-c3cccs3)nc3nc4ccccc4nc32)c1`, the inhibition is reported as 8.7%.
`CC(=O)Nc1ccc2nc3ccccc3nc2c1` gave an inhibition of 15.1%.
Molecule `Cn1c(-c2ccc(C=O)s2)nc2ccccc21` has an inhibition of 14.4%.
With `O=C(O)CSc1cc(C(=O)c2cc(F)ccc2O)cn2c(=O)c3c(-c4ccccc4)csc3nc12` the inhibition was 95.3% (active).
For `O=C(N/N=C/c1ccc(-c2ccc(Cl)c(C(=O)O)c2)o1)c1cc2c(ccc3ccccc32)o1`, the inhibition was 102% (active).
`COc1cc(/C=C2\C(=O)N(CCC#N)N=C2C)ccc1OCC(=O)Nc1ccccc1` was tested, and the inhibition was 12.4%.
`Nc1ccc2oc(-c3cccs3)nc2c1` gave an inhibition of -13.9%.
In the case of `O=C(N/N=C/c1ccc(O)c2ncccc12)c1cccc(Br)c1`, the inhibition is reported as 65.3% (active).
`CCN(c1ccccc1)c1cc2ccccc2c(=O)[nH]1` showed an inhibition of 35.3%.
`CCC(NC(=O)Nc1ccc(O)cc1)(C(F)(F)F)C(F)(F)F` was tested, and the inhibition was -10.3%.
Work on `O=[N+]([O-])c1ccc(Cl)c(C2Nc3cccc4cccc(c34)N2)c1` yielded an inhibition of 30.6%.
`CCCS(=O)(=O)c1c(S(=O)(=O)CCC)c2c(N)cccn2c1C(=O)c1ccc(Br)cc1` showed an inhibition of 23.1%.
`C(=N\C(/N=C/c1ccco1)c1ccco1)/c1ccco1` was tested, and the inhibition was 30%.
`COCCn1c(N)c(C(=O)NCc2cccs2)c2nc3ccccc3nc21` showed an inhibition of -23.2%.
`O=C(c1cccc2cccc(O)c12)N1CCCCC1` was tested, and the inhibition was 14.8%.
In the case of `Cc1cccc(C(=O)NC2C(=O)NNC2c2ccc(Cl)cc2)c1` (stereo not drawn), the inhibition is reported as 69.8% (active).
For `Nc1nnc(CC(=O)N/N=C/c2cc([N+](=O)[O-])cc(Br)c2O)s1`, the inhibition was 102% (active).
Molecule `Cc1ccc(NC(=S)Nc2cccc3ccccc23)cc1F` has an inhibition of 3.1%.
With `Cc1ccc(C2C(C#N)=C(N)N(c3cccnc3)C3=C2C(=O)CCC3)s1` (stereo not drawn) the inhibition was 16.8%.
